Outcome and AC50 data for four molecules are collected here from PubChem BioAssay (EPA / NIEHS).

The nature of assay [1]: ATG_CRE_CIS: Attagene CIS-FACTORIAL HepG2 Assay for human cAMP Responsive Element (CRE) binding protein 3 (AID 2282926). The conditions noted are these: HepG2 CRE cis-reporter, Attagene multiplexed mRNA; actives raise or lower the signal. In short, it runs like this:
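Induced reporter mRNA from a CRE cis element, measured in HepG2 among many multiplexed units at 24 h. Detection used RT-PCR plus capillary electrophoresis of fluorescent fragments; DMSO served as negative control.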

In assay [2] the target is CCAAT/enhancer-binding protein beta (Homo sapiens) (UniProt P17676). Put plainly: ATG_C_EBP_CIS: Attagene CIS-FACTORIAL HepG2 Assay for human CCAAT/Enhancer Binding Protein (C/EBP) beta (AID 2282927). The conditions noted are these: HepG2 Attagene cis-factorial transcription factor reporter; actives raise or lower the signal. The procedure, abridged:
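Changes in reporter mRNA, rather than exogenous chimeric receptor activity, reflect native C/EBP signalling in transfected HepG2 cells dosed for 24 h; transcripts are detected by RT-PCR and capillary electrophoresis.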

Assay [3] can be described thus: ATG_CMV_CIS: Attagene CIS-FACTORIAL HepG2 Assay for human CMV (Internal Marker) (AID 2282928).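 Note: endpoint acts as a background internal control marker rather than a target.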 The following applies: HepG2 CMV promoter reporter, transcription factor profiling; actives raise or lower the signal. In short, it runs like this:
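Readout: fluorescent reporter cDNA fragments separated by capillary electrophoresis after RT-PCR and HpaI cut. Cells: HepG2 carrying transfected cis-promoter reporter constructs, dosed 24 h. Endpoint serves as background internal-marker control, fit bidirectionally versus DMSO.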

A short description of assay [4]: ATG_DR4_LXR_CIS: Attagene CIS-FACTORIAL HepG2 Assay for human Liver X Receptor (LXR), DR4 submotif (AID 2282929). The following applies: HepG2 Attagene DR4 cis-reporter, mRNA transcription; actives raise or lower the signal. In short, it runs like this: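 Cells were transfected with multiple reporter transcription units, exposed to chemicals for 24 hours, then lysed for RNA. Reporter mRNA induction was measured by RT-PCR with capillary electrophoresis detection and fitted in both directions relative to DMSO.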

Assay [5] in a line: ATG_AP_1_CIS: Attagene CIS-FACTORIAL HepG2 Assay for human Activator Protein 1 (AP-1) (AID 2282931). The following applies: HepG2 Attagene cis-factorial AP-1 reporter mRNA; actives raise or lower the signal. In short, it runs like this:
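Endogenous transcription-factor activity in human HepG2 liver cells is read through a cis-promoter reporter transcript, sampled 24 h after dosing. Detection uses RT-PCR with capillary electrophoresis; values come from bidirectional fitting relative to DMSO.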

The nature of assay [6]: ATG_AP_2_CIS: Attagene CIS-FACTORIAL HepG2 Assay for human Activator Protein 2 (AP-2) (AID 2282932). The following applies: HepG2 AP-2 cis-reporter, Attagene transcription factor profiling; actives raise or lower the signal. The procedure, abridged:
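Transiently transfected HepG2 cells are exposed to chemical for 24 h. Reporter transcripts are then measured as fluorescence following RT-PCR and capillary separation, and gain- or loss-of-signal is fitted relative to DMSO.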

Assay [7] in a line: ATG_BRE_CIS: Attagene CIS-FACTORIAL HepG2 Assay for human Bone Morphogenetic Protein (BMP) Response Element (BRE) (AID 2282933). The following applies: HepG2 BMP response element reporter, Attagene transcription factor profiling; actives raise or lower the signal. In short, it runs like this: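 A HepG2 multiplex reporter system measured inducible reporter mRNA 24 h post-dosing. Detection: RT-PCR, 6-FAM primer extension, HpaI digestion, capillary electrophoresis. Activity fitted bidirectionally relative to DMSO.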

Assay [8] concerns the target Retinoic acid receptor alpha (Homo sapiens) (UniProt P10276). Kind of assay: ATG_DR5_RAR_CIS: Attagene CIS-FACTORIAL HepG2 Assay for human Retinoic Acid Receptor Alpha (RARE), DR5 submotif (AID 2282934). The following applies: HepG2 Attagene cis-factorial RARE DR5 reporter, mRNA; actives raise or lower the signal. The procedure, abridged:
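HepG2, transient cis-reporter transfection, 24 h exposure. mRNA readout: RT-PCR, FAM label, HpaI cut, capillary electrophoresis. DMSO baseline, gain/loss fitting.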

For assay [9], the target named is Transcription factor E2F1 (Homo sapiens) (UniProt Q01094). Kind of assay: ATG_E2F_CIS: Attagene CIS-FACTORIAL HepG2 Assay for human E2F Transcription Factor 1 (AID 2282935). The following applies: HepG2 Attagene cis-reporter, E2F reporter RNA transcripts; actives raise or lower the signal. The procedure, abridged: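 Fluorescent RT-PCR products, digested with HpaI for 2 h at 37 C, are separated by capillary electrophoresis. Source RNA comes from transfected HepG2 cultures treated for 24 h.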
Sequence of Transcription factor E2F1 (Homo sapiens) (Q01094 whole entry, looked up): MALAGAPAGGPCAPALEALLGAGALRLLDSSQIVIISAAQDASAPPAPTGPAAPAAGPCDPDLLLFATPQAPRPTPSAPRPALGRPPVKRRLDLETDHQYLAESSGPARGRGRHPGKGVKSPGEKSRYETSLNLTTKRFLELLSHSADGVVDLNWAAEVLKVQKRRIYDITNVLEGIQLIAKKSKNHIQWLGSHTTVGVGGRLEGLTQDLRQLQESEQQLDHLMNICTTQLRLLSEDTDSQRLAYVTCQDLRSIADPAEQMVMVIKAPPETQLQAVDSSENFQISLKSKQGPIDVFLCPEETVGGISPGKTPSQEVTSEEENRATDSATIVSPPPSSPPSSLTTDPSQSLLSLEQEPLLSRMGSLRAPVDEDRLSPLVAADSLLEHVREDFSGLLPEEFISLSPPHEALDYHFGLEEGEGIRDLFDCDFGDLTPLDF

Assay [10] is described as follows: ATG_E_Box_CIS: Attagene CIS-FACTORIAL HepG2 Assay for human Enhancer Box (E-box) (AID 2282936). The conditions noted are these: HepG2 E-box cis-reporter transcription, actives raise or lower the signal. The procedure, abridged: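 Fluorescent reporter fragments separated by capillary electrophoresis gave the signal; mRNA came from HepG2 cells transfected with cis-element reporters and treated 24 h. Curves fitted bidirectionally relative to DMSO controls.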

Assay [11] in a line: ATG_M_61_CIS: Attagene CIS-FACTORIAL HepG2 Assay for M61 Transcription Factor (Internal Marker) (AID 2282937). The conditions noted are these: HepG2 Attagene CIS-FACTORIAL M61 internal marker reporter; actives raise or lower the signal. In short, it runs like this: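 Cells were transfected with reporter units under cis-regulatory promoters, treated with chemicals for 24 h, then lysed for RNA. Reporter transcripts were quantified by RT-PCR and capillary electrophoresis, and activity was fitted bidirectionally against DMSO.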

A short description of assay [12]: ATG_EGR_CIS: Attagene CIS-FACTORIAL HepG2 Assay for human Early Growth Response 1 (EGR1) (AID 2282938). The conditions noted are these: HepG2 Attagene CIS-FACTORIAL EGR reporter mRNA; actives raise or lower the signal. The procedure, abridged: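 Endogenous TF activity in HepG2 liver cells was gauged through cis-promoter reporter constructs transiently transfected. After 24 h dosing, reporter mRNA was quantified by RT-PCR and capillary electrophoresis, and curves fitted in both directions versus DMSO.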

The nature of assay [13]: ATG_M_19_CIS: Attagene CIS-FACTORIAL HepG2 Assay for M19 Transcription Factor (Internal Marker) (AID 2282939). The conditions noted are these: HepG2 Attagene CIS-FACTORIAL M19 internal marker reporter; actives raise or lower the signal. The procedure, abridged: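 Chemical-treated HepG2 (24 h) with MRTU constructs; reporter transcripts detected by fluorescent RT-PCR fragment analysis on capillary electrophoresis. Internal background marker, DMSO as baseline.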

Assay [14] can be described thus: ATG_ERE_CIS: Attagene CIS-FACTORIAL HepG2 Assay for Estrogen Response Element (ERE) (AID 2282940). The conditions noted are these: HepG2 ERE cis-reporter, Attagene RNA transcript; actives raise or lower the signal. In short, it runs like this:
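Human liver cells (HepG2) bearing transiently transfected, promoter-regulated reporter units were exposed 24 h. Reporter mRNA induction was detected by capillary electrophoresis of labelled RT-PCR products and fitted bidirectionally to DMSO.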

Assay [15] can be described thus: ATG_Ets_CIS: Attagene CIS-FACTORIAL HepG2 Assay for human Erythroblast Transformation Specific (ETS) (AID 2282941). The conditions noted are these: HepG2 ETS cis-reporter transcription, actives raise or lower the signal. In short, it runs like this: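 RT-PCR/capillary electrophoresis fluorescence read-out of reporter mRNA; HepG2 transient multi-reporter transfection; 24 h compound exposure; gain or loss of signal fitted bidirectionally relative to DMSO.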

The target in assay [16] is Hepatocyte nuclear factor 3-beta (Homo sapiens) (UniProt Q9Y261). Put plainly: ATG_FoxA2_CIS: Attagene CIS-FACTORIAL HepG2 Assay for human Forkhead box A2 (FOXA2) (AID 2282942). The following applies: HepG2 cis-reporter transcription factor activity, 24 h; actives raise or lower the signal. The procedure, abridged: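 Endogenous transcription factor activity was read in HepG2 cells carrying transiently transfected cis-promoter reporter units. After 24 h dosing, reporter mRNA was quantified by RT-PCR and capillary electrophoresis, and values fitted bidirectionally versus DMSO.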
Sequence of Hepatocyte nuclear factor 3-beta (Homo sapiens) (Q9Y261 whole entry, looked up): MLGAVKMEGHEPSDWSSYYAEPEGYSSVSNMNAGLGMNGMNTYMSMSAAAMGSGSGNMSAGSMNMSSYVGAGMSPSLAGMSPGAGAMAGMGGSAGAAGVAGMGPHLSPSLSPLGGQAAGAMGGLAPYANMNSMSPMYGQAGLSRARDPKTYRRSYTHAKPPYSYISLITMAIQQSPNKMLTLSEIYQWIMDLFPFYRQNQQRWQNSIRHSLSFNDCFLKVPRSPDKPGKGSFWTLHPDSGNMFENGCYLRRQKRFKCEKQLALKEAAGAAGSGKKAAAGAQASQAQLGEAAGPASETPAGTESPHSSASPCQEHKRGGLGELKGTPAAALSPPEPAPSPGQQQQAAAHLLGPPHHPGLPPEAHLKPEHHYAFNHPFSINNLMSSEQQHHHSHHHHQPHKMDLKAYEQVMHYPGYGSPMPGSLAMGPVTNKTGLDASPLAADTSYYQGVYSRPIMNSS

Assay [17] is described as follows: ATG_FoxO_CIS: Attagene CIS-FACTORIAL HepG2 Assay for human Forkhead box O (FoxO) (AID 2282943). The following applies: HepG2 Attagene cis-reporter, FoxO element, mRNA; actives raise or lower the signal. The procedure, abridged:
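Human hepatoma HepG2 cells carry transiently introduced reporter transcription units controlled by cis promoter elements. Chemical treatment lasted 24 h, and mRNA signal was compared with DMSO.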

Assay [18] can be described thus: ATG_GATA_CIS: Attagene CIS-FACTORIAL HepG2 Assay for human GATA Binding Protein (AID 2282944). The following applies: HepG2 GATA cis-element reporter, Attagene multiplex mRNA; actives raise or lower the signal. In short, it runs like this: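 Transfected cis-reporter HepG2 cells were treated with chemicals for 24 hours. Total RNA was then converted to cDNA, amplified with reporter-specific primers and analysed by fluorescent capillary electrophoresis, using DMSO-treated wells as baseline.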

Assay [19] in a line: ATG_GLI_CIS: Attagene CIS-FACTORIAL HepG2 Assay for human Zinc Finger Protein GLI1 (AID 2282945). The following applies: HepG2, Attagene cis-factorial reporter mRNA, GLI element; actives raise or lower the signal. In short, it runs like this: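 Bidirectional curve fits relative to DMSO, using reporter mRNA levels from RT-PCR plus capillary electrophoresis. Cells were HepG2 transiently carrying cis-regulated reporter constructs, harvested 24 h after dosing.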

The source made the active and inactive calls. Rule for the calls: active = hit-call score of the fitted dose curve at least 0.9, where 1 is the maximum; inactive = score below 0.9.

Sequence of CCAAT/enhancer-binding protein beta (Homo sapiens) (P17676 whole entry, looked up): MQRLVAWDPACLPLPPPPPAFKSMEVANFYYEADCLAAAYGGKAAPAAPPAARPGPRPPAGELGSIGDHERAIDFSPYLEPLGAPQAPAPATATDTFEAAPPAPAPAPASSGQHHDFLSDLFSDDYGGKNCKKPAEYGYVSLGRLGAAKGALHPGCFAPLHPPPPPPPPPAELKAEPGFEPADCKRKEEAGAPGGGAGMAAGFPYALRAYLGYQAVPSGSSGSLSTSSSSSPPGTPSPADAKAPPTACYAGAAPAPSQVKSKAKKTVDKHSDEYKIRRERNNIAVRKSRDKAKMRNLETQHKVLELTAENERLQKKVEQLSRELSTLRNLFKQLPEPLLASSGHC
Sequence of Retinoic acid receptor alpha (Homo sapiens) (P10276 whole entry, looked up): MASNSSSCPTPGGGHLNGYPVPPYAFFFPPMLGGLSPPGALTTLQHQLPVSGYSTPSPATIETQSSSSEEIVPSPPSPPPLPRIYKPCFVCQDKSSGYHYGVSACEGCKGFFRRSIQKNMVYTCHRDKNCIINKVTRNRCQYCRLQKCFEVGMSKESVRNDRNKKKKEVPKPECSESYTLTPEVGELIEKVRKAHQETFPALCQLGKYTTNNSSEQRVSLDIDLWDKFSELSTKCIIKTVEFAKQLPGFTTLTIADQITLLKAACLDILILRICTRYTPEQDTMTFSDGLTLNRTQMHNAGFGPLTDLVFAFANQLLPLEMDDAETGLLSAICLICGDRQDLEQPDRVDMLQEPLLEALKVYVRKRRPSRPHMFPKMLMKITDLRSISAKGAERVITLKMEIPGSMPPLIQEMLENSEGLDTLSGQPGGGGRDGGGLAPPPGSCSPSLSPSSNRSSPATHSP

Turning to `Cc1ccc2c(c1)C(=O)c1ccccc1C2=O`, the result in [1], in [2], in [4], in assay [5], in assay [6] and in assay [7] was inactive. For the same molecule, the outcome in [8], in [9], in [10], in assay [11], in [12] and in [13] was inactive. The molecule was called inactive in [15], in [16], in assay [17], in [18] and in assay [19]. In addition, the results for the concentration at half-maximal activity (AC50) in assay [3] and in [14] were 21.5 µM (active) and 12.2 µM (active), respectively.

As to `O=C(c1ccc(O)cc1)c1ccc(O)cc1O`, the molecule was called inactive in assay [1], in assay [2], in [4], in [5], in assay [6] and in [8]. Moreover, the molecule was classed as inactive in assay [9], in assay [10], in [11], in [12], in assay [13] and in assay [15]. Besides, the molecule was called inactive in assay [16], in assay [17], in [18] and in [19]. The AC50 – broadly, the concentration at which the activity in the assay is half-maximal – in [3] was 68.7 µM (active); in assay [7], 100 µM (active); in assay [14] it was 0.84 µM (active).

For the molecule `O=C(O)c1cc2ccccc2nc1C(=O)O`, the outcome in assay [1], in assay [2], in [3], in [4], in assay [5] and in [6] was inactive. Moreover, the result in [7], in assay [8], in [9], in assay [10], in assay [11] and in assay [12] was inactive. Further, the result in [13], in assay [14], in assay [15], in assay [16], in [17] and in assay [18] was inactive. For the same molecule, in assay [19], the molecule was called inactive.

For the molecule `CCOc1ccc(N)c([N+](=O)[O-])c1`, the call in assay [1], in assay [2], in [3], in assay [4], in assay [5] and in assay [6] was inactive. For the same molecule, the molecule was classed as inactive in assay [7], in assay [8], in assay [9], in assay [10], in assay [11] and in assay [12]. The molecule was called inactive in [13], in [14], in assay [15], in assay [16], in assay [17] and in [18]. The molecule was called inactive in assay [19].
